Assay outcomes deposited in PubChem by several laboratories.
CCHF vOTU inh-1 = blocks the CCHF virus ovarian tumor domain protease | CCHFV vOTU protease, Pep-AMC fluorescence | inhibition, % at 11.5 µM | hit rate 0.55% among 370,000 | AID 651958; note: 0% = vehicle wells with enzyme and 100% = no enzyme wells
Mtb hypoxia rep = reduces hypoxia-regulated biosensor signal in M. tuberculosis | M. tuberculosis hypoxia-regulated fluorescent reporter, fluorescence | fluorescence inhibition, % (no concentration beside the values) | hit rate 0.1% among 300,000 | AID 1159583; in the data active = fluorescence inhibition mostly above about 23%, no sharp cut-off; inactive = mostly below about 17%
RecA splice inh = blocks M. tuberculosis RecA intein splicing | P9WHJ3 | cell-free RecA intein splicing, fluorescence | inhibition, % (concentration not given with the values) | hit rate 0.75% among 290,000; in the data active = inhibition above about 30%;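 note: 0% = vehicle wells and 100% = reference inhibitor control wells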
Sa ugtP lethal = growth inhibition of S. aureus ugtP deletion strain; growth inhibition, % (test concentration not listed); S. aureus RN4220 ugtP deletion, OD600 growth, 16 h; hit rate 0.54% among 330,000; in the data active = growth inhibition above about 68%;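 note: plate controls were untreated wells for no effect and antibiotic for full effect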
Sa RN4220 lethal = kills Staphylococcus aureus RN4220; AID 1259311; inhibition, % (no concentration beside the values); hit rate 0.33% among 330,000; S. aureus RN4220 growth, OD600, 16 h; in the data active = inhibition above about 85%;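 note: plate controls were untreated cells for no effect and reference antibiotic for full effect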
BJeLR lethal = BJeLR cell viability loss; BJeLR (HRASV12) viability, CellTiter-Glo ATP luminescence, 48 h; hit rate 0.17% among 300,000; AID 1554; inhibition, % (test concentration not listed); in the data active = inhibition above about 50%
CCHF vOTU inh-2 = confirmation of CCHF virus vOTU protease inhibitors; shares compounds with CCHF vOTU inh-1; Recombinant CCHFV vOTU, Pep-AMC fluorescence; inhibition, % at 11.5 µM; hit rate 17% among 1,900
Numbers without * were called inactive; / = no result shown. Compounds with a hit are over-represented: about 1.6% of the library has one in this group of screens. Cut-off read from the data, not from the text of the source, unless noted: active = inhibition above about 30%; inactive = the rest.

SMILES | CCHF vOTU inh-1 | Mtb hypoxia rep | RecA splice inh | Sa ugtP lethal | Sa RN4220 lethal | BJeLR lethal | CCHF vOTU inh-2
Cc1ccc(/C=C(\C#N)C(=O)NCC2CCCO2)o1 (configuration not stated) | -2 | 9 | 1 | 0 | 3 | -3 | /
O=C1C(Nc2ccc(O)cc2)=CC(=NS(=O)(=O)c2cccs2)c2ccccc21 | / | 2 | / | 21 | 41 | / | /
CCOC(=O)C1CN(S(=O)(=O)c2ccc(C)cc2)c2cc(S(=O)(=O)CC)ccc2O1 (configuration not stated) | 2 | 5 | / | -1 | -1 | 7 | /
O=C(COc1ccc(Br)cc1)Nc1ccc(NC(=O)c2ccccc2)cc1 | 12 | -1 | 0 | -12 | -5 | 0 | /
CCCCNC(=O)C(NC(=O)Cc1cc(C(F)(F)F)cc(C(F)(F)F)c1)C(=O)c1ccccc1 (configuration not stated) | 30* | / | / | / | / | / | 1
CC1CCC[C@]2(O1)OC(CCO)CC(O)C2O (some centres not stated) | / | -8 | / | 2 | 12 | / | /
CC[n+]1c(-c2ccccc2)c2cc(N)ccc2c2ccc(N)cc21 | 91* | / | / | / | / | / | 90*
COc1cc(/C=N/Nc2ccc(S(N)(=O)=O)cc2)cc(OC)c1OC | 30* | / | 0 | / | / | 4 | -3
Cc1ccc([C@@H]2CC=C(C(=O)O)[C@H](c3ccc(Br)cc3)N2S(=O)(=O)c2ccccc2C)cc1 | 39* | -4 | / | 24 | 23 | / | 12
Cc1cnc(C=NNC(N)=S)c2cccc(N)c12 | 45* | / | / | / | / | / | 73*
CCOC(=O)c1cc(C)n(-c2ccc(Cl)cc2)c1C | 7 | 6 | 9 | 7 | 4 | -9 | /
O=C(COC(=O)COc1ccccc1Cl)Nc1ccccc1OC(F)F | 33* | / | 2 | / | / | 3 | -3
Oc1ccc(C=Nc2cccc3ncccc23)c(O)c1 | 44* | 1 | -1 | -3 | -2 | -9 | -10
CN(N)c1nc(C(F)(F)F)nc2ccccc12 | 4 | 8 | 0 | 3 | 5 | -5 | /
Cc1c(C#N)c(O)[nH]c(=O)c1N=Nc1ccc(Cl)c(C(=O)O)c1 | 31* | 3 | -2 | 18 | 5 | -5 | -3
c1ccc(Cn2cc(CCOCc3ccccn3)c3ccccc32)cc1 | 32* | / | / | / | / | / | -9
CCC1(CC)C(=O)C2=C3C(CC(C(=O)OC)=CC(C(=O)OC)C31)C1C(=O)N(CC(=O)OC)C(=O)C1C2C (configuration not stated) | / | 16 | / | -7 | 4 | / | /
COc1ccc(S(=O)(=O)NCC(c2ccco2)N2CCc3ccccc3C2)cc1 (configuration not stated) | 35* | 2 | 6 | 6 | 0 | -5 | -7
CCCCCC(=O)NN=Cc1ccc([N+](=O)[O-])o1 | / | 2 | / | 32 | 23 | / | /
COc1ccc(Cl)cc1C1=CC(=O)CC(c2ccc(F)cc2)C1 (configuration not stated) | / | 6 | / | 1 | -1 | / | /
CCc1nnc(N/N=C/c2cccs2)n1N | 89* | / | -3 | / | / | 9 | -3
O=C(NC(=S)Nc1ccccc1N1CCCC1)c1cccs1 | 37* | -1 | 10 | -4 | -1 | -6 | 38*
CON(C)C(=O)CC1CC(OC(=O)c2ccc([N+](=O)[O-])cc2)CN1C(=O)OC(C)(C)C (configuration not stated) | / | -2 | / | 0 | 3 | / | /
CCCCCCCCN1C(=O)[C@@H](CC(=O)NCCc2ccccc2OC)C[C@@]2(C(=O)OC)C1=C[C@H](C(C)C)O[C@@H]2C1CC1 | 35* | / | / | / | / | / | 16
CC(=O)c1ccc(NC2=C(N3CCOCC3)C(=O)c3ccccc3C2=O)cc1 | 93* | 4 | 7 | 13 | 11 | 6 | 67*
SMILES | CCHF vOTU inh-1 | Mtb hypoxia rep | RecA splice inh | Sa ugtP lethal | Sa RN4220 lethal | BJeLR lethal | CCHF vOTU inh-2
O=C(Cn1ncc(Cl)c(Cl)c1=O)c1ccc(Cl)cc1 | 8 | -1 | 13 | -9 | 0 | 8 | /
CCCN(CC(=O)Nc1cccc(Br)c1)CC(=O)Nc1ccc(F)c(F)c1F | 37* | 6 | 12 | -26 | -18 | 0 | -8
Cc1oc2c(c1C(=O)O)C(=O)c1ccccc1C2=O | 67* | 3 | 68* | 8 | 13 | -1 | 78*
COc1ccc(N2C(=O)[C@@H]3[C@H](C2=O)[C@H]2c4ccccc4C=CN2[C@@H]3C(=O)Nc2ccccc2)cc1 | 9 | 6 | / | -3 | -1 | / | /
N=C1/C(=C/c2cccn2-c2ccc([N+](=O)[O-])cc2)C(=O)N=C2SC=CN12 | 5 | 8 | -1 | -9 | 1 | -5 | /
CCc1nn(CCCC(=O)NCc2ccccc2Br)c(=O)c2cc3occc3n12 | 47* | -7 | 1 | -3 | 1 | 10 | -4
